Assay results from PubChem BioAssay (NCATS).
“And” between values parts separate entries of the source, which are not always exact repeats. Equal entries are not always repeated. Inconclusive results are not listed. The source made the active and inactive calls. The call rests on the fitted dose curve; in most records, active means well fitted curve in the direction sought with a large enough effect; inconclusive means small, poorly fitted or top-dose-only effect, or another doubt; inactive means no such curve, though single readings can be large; an effect the other way counts as inactive or inconclusive.

Columns and labels:
HaCat [1] = assay: Cytotoxic Profiling of Annotated Libraries Using Quantitative High-Throughput Screening (AID 1296008); conditions: Five cell lines viability, CellTiter-Glo ATP luminescence, 48-72 h; max response: active compounds read low; further: nearly all actives have a fitted effect of over 60% in size
Procedure, shortened: (§1)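 Cytotoxicity was measured as CellTiter-Glo ATP luminescence, read after 10 min at room temperature. Compound treatment of the cells lasted 48 or 72 hr at 37 degrees Celsius in a qHTS format.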

NIH3T3 = assay: as above; conditions: Five cell lines viability, CellTiter-Glo ATP luminescence, 48-72 h; max response: active compounds read low
Procedure, shortened: as §1

MCC-13 = assay: qHTS assay to identify novel small-molecules to repurpose for Merkel cell carcinoma treatment (AID 1296009); conditions: MCC and control cell lines, CellTiter-Glo viability, 72 h; series mostly up to 46 µM; further: nearly all actives have a fitted effect of over 60% in size
Procedure, shortened: (§2)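 72 hr, 37 degree celsius; NPC 8-pt / MIPE 11-pt dose response; compound pinned in DMSO; CellTiter-Glo, 10 min RT, luminescence; normalized to no-cell and DMSO controls.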

UISO = assay: as above; conditions: MCC and control cell lines, CellTiter-Glo viability, 72 h; series mostly up to 46 µM
Procedure, shortened: as §2

WaGa = assay: as above; conditions: MCC and control cell lines, CellTiter-Glo viability, 72 h; series mostly up to 46 µM
Procedure, shortened: as §2

Es-2 = assay: Primary qHTS to identify gynecologic anti-cancer compounds using libraries of approved drugs and bioactive compounds (AID 1345084); conditions: Gynecologic cancer cell panel viability, ATPlite luminescence, 48 h; series mostly up to 57.5 µM; further: nearly all actives have a fitted effect of over 55% in size
Procedure, shortened: (§3)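 Cell viability after 48 h drug treatment, ATPlite luminescence readout; five doses.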

HeLa = assay: as above; conditions: Gynecologic cancer cell panel viability, ATPlite luminescence, 48 h; series mostly up to 57.5 µM
Procedure, shortened: as §3

Hek293T = assay: as above; conditions: Gynecologic cancer cell panel viability, ATPlite luminescence, 48 h, control line for the selectivity index; series mostly up to 57.5 µM
Procedure, shortened: as §3

KB-3-1 = assay: Cytotoxic Profiling of Annotated Libraries Using Quantitative High-Throughput Screening (AID 1296008); conditions: Five cell lines viability, CellTiter-Glo ATP luminescence, 48-72 h; max response: active compounds read low; further: nearly all actives have a fitted effect of over 60% in size
Procedure, shortened: as §1

MKL-2 = assay: qHTS assay to identify novel small-molecules to repurpose for Merkel cell carcinoma treatment (AID 1296009); conditions: MCC and control cell lines, CellTiter-Glo viability, 72 h; series mostly up to 46 µM; further: nearly all actives have a fitted effect of over 60% in size
Procedure, shortened: as §2

C33A = assay: Primary qHTS to identify gynecologic anti-cancer compounds using libraries of approved drugs and bioactive compounds (AID 1345084); conditions: Gynecologic cancer cell panel viability, ATPlite luminescence, 48 h; series mostly up to 57.5 µM; further: nearly all actives have a fitted effect of over 55% in size
Procedure, shortened: as §3

CAOV3 = assay: as above; conditions: Gynecologic cancer cell panel viability, ATPlite luminescence, 48 h; series mostly up to 57.5 µM
Procedure, shortened: as §3

CASKI = assay: as above; conditions: Gynecologic cancer cell panel viability, ATPlite luminescence, 48 h; series mostly up to 57.5 µM
Procedure, shortened: as §3

JEG-3 = assay: as above; conditions: Gynecologic cancer cell panel viability, ATPlite luminescence, 48 h; series mostly up to 57.5 µM
Procedure, shortened: as §3

MCC-26 = assay: qHTS assay to identify novel small-molecules to repurpose for Merkel cell carcinoma treatment (AID 1296009); conditions: MCC and control cell lines, CellTiter-Glo viability, 72 h; series mostly up to 46 µM; further: nearly all actives have a fitted effect of over 60% in size
Procedure, shortened: as §2

HEK293 = assay: Cytotoxic Profiling of Annotated Libraries Using Quantitative High-Throughput Screening (AID 1296008); conditions: Five cell lines viability, CellTiter-Glo ATP luminescence, 48-72 h; max response: active compounds read low; further: nearly all actives have a fitted effect of over 60% in size
Procedure, shortened: as §1

MKL-1 = assay: qHTS assay to identify novel small-molecules to repurpose for Merkel cell carcinoma treatment (AID 1296009); conditions: MCC and control cell lines, CellTiter-Glo viability, 72 h; series mostly up to 46 µM; further: nearly all actives have a fitted effect of over 60% in size
Procedure, shortened: as §2

HACAT [2] = assay: as above; conditions: MCC and control cell lines, CellTiter-Glo viability, 72 h; series mostly up to 44.8 µM
Procedure, shortened: as §2
On the % scale 0 is the no-effect control and ±100 the full control effect; potency means the concentration at half of the fitted maximal effect.

COc1cc2c(Oc3ccc4[nH]c(C)cc4c3F)ncnc2cc1OCCCN1CCCC1
inactive: Potency (MCC-13) | Potency (UISO) | Potency (WaGa) | Potency (Es-2) | Potency (HeLa) | Potency (Hek293T)
active: Potency (HaCat [1]) 8.33 µM and 7.31 µM | Potency (NIH3T3) 1.87 µM and 2.06 µM

COc1cc2ncnc(Nc3ccc(F)c(Cl)c3)c2cc1NC(=O)C=CCN1CCCCC1
active: Potency (MKL-2) 3.72 µM
inactive: max response (HaCat [1]) -96.7% | outcome (KB-3-1) | max response (NIH3T3) -20.4% | Potency (MCC-13)

Cc1cn(-c2cc(NC(=O)c3ccc(C)c(Nc4nccc(-c5cccnc5)n4)c3)cc(C(F)(F)F)c2)cn1
inactive: Potency (C33A) | Potency (CAOV3) | Potency (CASKI) | Potency (Es-2) | Potency (HeLa) | Potency (Hek293T) | Potency (JEG-3)

CCC(=C(c1ccccc1)c1ccc(OCCN(C)C)cc1)c1ccccc1
inactive: max response (HaCat [1]) 2.08% | max response (KB-3-1) -16.9% | max response (NIH3T3) 1.38% | Potency (MCC-13) | Potency (MCC-26)

Fc1cc(-c2cccc3ncc(-c4cnn(C5CCNCC5)c4)nc23)cc(F)c1CN1CCOCC1
inactive: Potency (HeLa) | Potency (Hek293T)

COc1c(OCCCN2CCOCC2)ccc2c3n(c(=NC(=O)c4cnc(N)nc4)nc12)CCN3
active: Potency (HEK293) 363 nM and 42.2 nM | Potency (KB-3-1) 0.0944 µM | Potency (NIH3T3) 2.88 µM and 59.6 nM | Potency (C33A) 0.316 µM | Potency (CASKI) 0.112 µM | Potency (HeLa) 1 µM
inactive: Potency (MKL-1) | activity change, negative = cytotoxicity (CAOV3) -27.2% [at 11.6 µM]

COC(=O)c1ccc2c(C(=Nc3ccc(N(C)C(=O)CN4CCN(C)CC4)cc3)c3ccccc3)c(O)[nH]c2c1
inactive: Potency (C33A) | Potency (CASKI) | Potency (Es-2) | Potency (Hek293T) | Potency (JEG-3)

Cc1ccc(C(=O)Nc2ccc(CN3CCN(C)CC3)c(C(F)(F)F)c2)cc1C#Cc1cnc2cccnn12
active: Potency (C33A) 25.1 µM | Potency (CASKI) 14.1 µM | Potency (Es-2) 8.91 µM | Potency (HeLa) 11.2 µM

CCN1CCN(Cc2ccc(-c3cc4c(N[C@H](C)c5ccccc5)ncnc4[nH]3)cc2)CC1
inactive: max response (KB-3-1) -20%
active: Potency (HaCat [1]) 1.48 µM | Potency (NIH3T3) 16.6 µM | Potency (MCC-13) 4.18 µM | Potency (MCC-26) 0.743 µM | Potency (MKL-2) 0.0132 µM | Potency (UISO) 0.118 µM | Potency (WaGa) 0.0209 µM

COc1ccc(CC2c3cc(OC)c(OC)cc3CC[N+]2(C)CCC(=O)OCCCCCOC(=O)CC[N+]2(C)CCc3cc(OC)c(OC)cc3C2Cc2ccc(OC)c(OC)c2)cc1OC (centres undefined)
inactive: max response (HaCat [1]) 3.6% | max response (KB-3-1) 4.25% and 0.363% | max response (NIH3T3) -6.84% | activity change, negative = cytotoxicity (MCC-13) -6.08% [at 9.22 µM] | activity change, negative = cytotoxicity (MKL-1) -7.93% [at 9.22 µM] | activity change, negative = cytotoxicity (MKL-2) -23.6% [at 9.22 µM] | activity change, negative = cytotoxicity (UISO) -1.41% [at 9.22 µM] | activity change, negative = cytotoxicity (WaGa) -8.88% [at 9.22 µM]

CNc1nccc(-c2cccnc2Oc2cc(C(=O)Nc3cccc(C(F)(F)F)c3)ccc2C)n1
inactive: outcome (KB-3-1) | Potency (MKL-1) | Potency (MKL-2) | Potency (UISO) | Potency (WaGa) | Potency (C33A) | Potency (Hek293T) | Potency (JEG-3)
active: Potency (NIH3T3) 18.4 µM

CCN(CC)CCNC(=O)c1ccc2nc(-c3ccccc3)c(-c3ccc(CN4CCC(n5c(=O)[nH]c6ccccc65)CC4)cc3)nc2c1
inactive: Potency (CASKI) | Potency (Es-2) | Potency (HeLa)
active: Potency (HEK293) 2.96 µM and 8.2 µM | Potency (NIH3T3) 10.5 µM | Potency (MCC-13) 8.33 µM | Potency (MKL-1) 1.32 µM | Potency (MKL-2) 1.18 µM | Potency (UISO) 16.6 µM | Potency (WaGa) 7.43 µM

CC(=O)Nc1sc2c(c1-c1nc3ccccc3s1)CNC2
active: Potency (HEK293) 11.8 µM | Potency (KB-3-1) 23.5 µM | Potency (UISO) 8.33 µM
inactive: Potency (MCC-13) | Potency (MCC-26) | Potency (C33A) | Potency (CASKI) | Potency (HeLa) | Potency (JEG-3)

COC(=O)C1=C(C)NC(C)=C(C(=O)OCCN2CCN(C(c3ccccc3)c3ccccc3)CC2)C1c1cccc([N+](=O)[O-])c1 (centres undefined)
active: Potency (HEK293) 11.9 µM
inactive: max response (KB-3-1) -4.82% | Potency (MCC-26) | Potency (CASKI) | Potency (Es-2) | Potency (HeLa) | Potency (Hek293T) | Potency (JEG-3)

Cn1cncc1[C@@](N)(c1ccc(Cl)cc1)c1ccc2c(c1)c(-c1cccc(Cl)c1)cc(=O)n2C
inactive: Potency (MCC-26)
active: Potency (HEK293) 0.148 µM | Potency (KB-3-1) 14.8 µM | Potency (MKL-1) 4.69 µM | Potency (MKL-2) 3.72 µM | Potency (WaGa) 0.935 µM

C=CC(=O)N1CCC[C@@H](n2nc(-c3ccc(Oc4ccccc4)cc3)c3c(N)ncnc32)C1
active: Potency (HaCat [1]) 1.32 µM | Potency (HACAT [2]) 1.3 µM
inactive: max response (KB-3-1) -15.2% and 0.931% | Potency (MCC-13) | Potency (MKL-1) | Potency (UISO) | Potency (C33A) | Potency (CASKI) | Potency (Es-2) | Potency (HeLa) | Potency (Hek293T) | Potency (JEG-3)

CC(C)[C@H](C(=O)Nc1ccc(C(=O)NO)cc1)c1ccccc1
active: Potency (HaCat [1]) 5.9 µM | Potency (KB-3-1) 2.35 µM | Potency (MCC-13) 5.26 µM | Potency (MKL-1) 0.935 µM | Potency (MKL-2) 0.833 µM | Potency (UISO) 3.32 µM | Potency (WaGa) 0.662 µM

CC(C)c1ccccc1Cc1cc(C(=O)Nc2ccc(S(=O)(=O)c3ccccc3C(C)(C)C)cc2)c(O)c(O)c1O
active: Potency (KB-3-1) 8.33 µM | Potency (MKL-1) 26.4 µM
inactive: Potency (MKL-2)
